Assay outcomes deposited in PubChem by National Center for Advancing Translational Sciences (NCATS).
POLK inh = qHTS for Inhibitors of Polymerase Kappa. hit rate 0.53% among 400,000. Potency, µM (series often up to 107 µM), without a hit: at the top dose activity, negative = inhibition, usual class: inhibitors. DNA polymerase kappa (Homo sapiens), Q9UBT6. purified Pol kappa, fluorescent DNA synthesis assay, 10 min; further: on the % scale 0 is the no-effect control and ±100 the full control effect
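50 nM final substrate added after 15 min RT preincubation of 10 nM Pol kappa with compound; fluorescence read at 0 and 10 min.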
POLH inh = qHTS for Inhibitors of Polymerase Eta | Potency, µM (top dose mostly 114 µM), without a hit: top-dose activity change, negative = inhibition, most hits filed as inhibitors | recombinant Pol eta, fluorescent DNA replication assay | AID 588591, 2011 | hit rate 1.2% among 390,000 | DNA polymerase eta (Homo sapiens), Q9Y253; further: on the % scale 0 is the no-effect control and ±100 the full control effect
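Pol eta (10 nM) was preincubated with compounds for 15 min at room temperature, after which fluorescent replication substrate (50 nM final) was added to start the reaction. Fluorescence was read kinetically at 0 and 10 min.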
POLB inh = qHTS Assay for Inhibitors of DNA Polymerase Beta; P06746; Pol beta primer extension/strand displacement, fluorescence kinetic; Potency, µM (highest dose often 114 µM), inactives show at the highest dose activity change, negative = inhibition, hits mostly inhibitors; hit rate 1.3% among 340,000; AID 485314, 2010; further: on the % scale 0 is the no-effect control and ±100 the full control effect
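Pol beta (10 nM) was preincubated with compound for 15 min at room temperature. The reaction was then started with 50 nM substrate and read immediately and after a further 10 min at room temperature.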
Pol iota inh = qHTS for Inhibitors of Polymerase Iota; DNA polymerase iota (Homo sapiens), Q9UNA4; Pol iota fluorescent replication assay, 10 min; Potency, µM (titrated, usually from 115 µM), without a hit: at the top dose activity, negative = inhibition, actives largely listed as inhibitors; hit rate 1% among 390,000; AID 588590, 2011
Target sequence (Q9UNA4 whole entry, looked up): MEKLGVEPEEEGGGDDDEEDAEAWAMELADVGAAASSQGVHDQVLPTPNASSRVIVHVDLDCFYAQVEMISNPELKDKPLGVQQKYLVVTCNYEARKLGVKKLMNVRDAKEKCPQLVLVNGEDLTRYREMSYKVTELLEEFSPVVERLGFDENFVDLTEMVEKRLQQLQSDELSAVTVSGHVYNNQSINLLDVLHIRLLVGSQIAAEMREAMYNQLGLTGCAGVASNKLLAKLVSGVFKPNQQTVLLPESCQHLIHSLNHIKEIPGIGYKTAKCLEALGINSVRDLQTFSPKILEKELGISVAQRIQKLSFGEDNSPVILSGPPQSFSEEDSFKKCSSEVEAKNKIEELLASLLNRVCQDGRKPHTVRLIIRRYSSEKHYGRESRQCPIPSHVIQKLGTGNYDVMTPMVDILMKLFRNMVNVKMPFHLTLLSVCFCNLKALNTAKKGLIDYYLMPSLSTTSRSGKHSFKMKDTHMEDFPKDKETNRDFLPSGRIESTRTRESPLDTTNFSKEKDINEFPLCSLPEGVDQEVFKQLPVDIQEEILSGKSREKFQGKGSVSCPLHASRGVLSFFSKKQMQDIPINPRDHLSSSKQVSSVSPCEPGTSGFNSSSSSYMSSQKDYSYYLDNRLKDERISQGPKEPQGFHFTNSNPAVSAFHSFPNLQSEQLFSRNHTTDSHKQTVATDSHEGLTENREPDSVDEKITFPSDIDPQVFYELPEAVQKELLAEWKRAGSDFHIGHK
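Fluorescent replication assay read twice, at 0 min and 10 min after adding 50 nM (final) substrate. Enzyme (10 nM) and compounds were first incubated 15 min at room temperature; enzyme-free buffer wells were negative controls.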
FEN1 inh = qHTS Assay for the Inhibitors of Human Flap endonuclease 1 (FEN1); P39748; Recombinant FEN1 flap cleavage, fluorescence, 15 min; Potency, µM (top dose mostly 114 µM), inactives show at the top dose activity change, negative = inhibition, most hits filed as inhibitors; hit rate 0.35% among 390,000; AID 588795, 2011; further: on the % scale 0 is the no-effect control and ±100 the full control effect; nearly all actives have a fitted effect of over 65% in size
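Steps: FEN1 (10 nM) dispensed; compound added by pin tool; 15 min at room temperature; substrate added to 50 nM final; reads at 0 min and 15 min; data normalized and fitted (four-parameter Hill).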
WRN helicase inh = qHTS for Inhibitors of WRN Helicase; WRN helicase unwinding, fluorescent forked duplex, kinetic; Potency, µM (series often up to 114 µM), for the others: top-dose activity change, negative = inhibition, usual class: inhibitors; AID 651768, 2012; hit rate 0.46% among 360,000; further: on the % scale 0 is the no-effect control and ±100 the full control effect; nearly all actives have a fitted effect of over 55% in size
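Enzyme (20 nM final) and test compound sit together 15 min at room temperature before substrate addition. Substrate is a single-forked duplex oligonucleotide (100 nM) labelled with fluorophore and quencher, with 2 mM ATP; helicase unwinding raises red fluorescence, read kinetically.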
Active calls of the source: *; ? = inconclusive; / = not tested or not shown; ! = not confirmed by another sample; [ ] = dose if it differs, or a comment. The list is not random: actives were taken first. Their share in the collection is about 2.4%. The call rests on the fitted dose curve; in most records, active means well fitted curve in the direction sought with a large enough effect; inconclusive means small, poorly fitted or top-dose-only effect, or another doubt; inactive means no such curve, though single readings can be large; an effect the other way counts as inactive or inconclusive. Potency means the concentration at half of the fitted maximal effect.

SMILES	POLK inh	POLH inh	POLB inh	Pol iota inh	FEN1 inh	WRN helicase inh
O=C(O)CCc1ccc2ccccc2c1	-54%	/	/	?	-16%	/
CSc1ncnc2c1ncn2C1OC(CO)C(O)C1O (stereo unspecified)	-7%[60.1 µM]	/	/	/	/	/
Cc1ccc(CCNC(=O)c2cc3c(s2)-c2c(C)cccc2OC3)cc1	-2%	?	3.5µM*	32%	7%	/
Nc1cccn2c(-c3ccc(Cl)cc3)cnc12	-9%	-14%	-1%	16%	-25%	-8%[57.1 µM]
NC1=NC(=O)/C(=C/c2cccs2)S1	-2%	-4%	-23%	6%	3%	-11%
O=C(Nc1ccccc1Sc1ccccc1)c1cnn2c1NC(=C1CC1)C=C2C(F)(F)F	-8%	/	/	-17%	?	/
Cc1cccc(-c2noc(-c3ccc(N4CCN(C)CC4)c([N+](=O)[O-])c3)n2)c1	-1%	-18%	-16%	2%	8%	/
COc1ccccc1CNC(=O)/C=C/c1ccc(Br)o1	-20%	-10%	8.9µM*	?	5%	-15%
COc1ccc2c(c1)c(=O)c(C(=O)c1ccc(F)cc1)cn2CC(=O)Nc1ccc2c(c1)OCO2	4%	-16%	7%	22%	5%	/
COc1ccc(-n2nc3c(c2NC(=O)C(=O)N2CCN(C)CC2)CSC3)cc1	-3%[60.1 µM]	-11%	-19%	-1%	-3%	/
COc1cccc2sc3ccc(NCc4ccc5c(c4)OCO5)cc3c(=O)c12	79µM*	-6%	?	16µM*	?	-19%
COc1ccc(-c2nc3cc(C(C)C)ccc3o2)cc1NC(=O)COc1ccc(C)cc1C	-2%	-21%	-18%	12%	-5%	/
COc1cc(C(CC(=O)Nc2cccc(C(C)=O)c2)N2Cc3ccccc3C2=O)cc(OC)c1OC (stereo unspecified)	0%	-9%	9%	17%	14%	/
CCC1=NN2C(=N)/C(=C\c3cccn3-c3ccc(Cl)cc3)C(=O)N=C2S1	-20%	?	28µM*	?	-1%	-23%
Cc1ccc(/C=C2/SC(=S)N(C3CCCCC3)C2=O)o1	-2%	-15%	-18%	36%	3%	13%
COc1cc2nc(Nc3ccc(C)c(C)c3)nc(N)c2cc1OC	-7%	?	?	8%	?	?
O=C(O)CCC(=O)N1CCc2cc(S(=O)(=O)N3CCCCC3)ccc21	-11%	-7%	35%	9%	-13%	1%
CC(=O)OCCNc1cc(N2CCN(C)CC2)c2noc3c2c1C(=O)c1ccccc1-3	-22%	-18%	1%	52%	-28%	-29%
Oc1ccc(/C=C/c2cc(O)cc(O)c2)cc1	14µM*!	-3%[57.1 µM]	?	?	-16%	-13%
COc1cccc(/C=C/C(=O)OCC(=O)NCc2ccco2)c1	?	?	45µM*	?	1%	-21%
C=C(CO)C1Cc2cc(C(C)=O)ccc2O1 (stereo unspecified)	?	20µM*	?	?	?	-33%
NS(=O)(=O)c1ccc(-c2ccc(/C=N/NC(=O)c3ccc([N+](=O)[O-])cc3)o2)cc1	-9%	4%	-17%	-3%	-20%	-5%
Oc1c(CN2CCOCC2)cc(CN2CCOCC2)c(O)c1O	?	?	/	?	?	22µM*
Cc1ccc(/C=N/n2c(-c3ccccn3)n[nH]c2=S)o1	-25%	-11%	-26%	50µM*	-20%	-7%
Cc1cc(N)cc(C)c1-c1c(Br)cc(N)cc1Br	-8%	-25%	/	14%	-14%	-3%
SMILES	POLK inh	POLH inh	POLB inh	Pol iota inh	FEN1 inh	WRN helicase inh
O=c1c2c([N+](=O)[O-])cc([N+](=O)[O-])cc2sn1-c1ccc(Br)cc1	-8%	-8%	15%	1%	-9%	79µM*
CCOC(=O)c1sc(N2C(=O)C(O)=C(C(=O)c3ccco3)C2c2ccco2)nc1C (stereo unspecified)	?	?	?	56µM*	-20%	4%[11.6 µM]
CCN(CC)C(=O)CSc1nc2ccccc2c(=O)n1-c1cccc(OC)c1	-5%	-4%	5%	11%	5%	-5%
O=C1/C(=C\c2ccco2)SC(=S)N1c1ccccc1	-25%	?	28µM*	?	-4%	-21%
O=C1NC(c2cccc(Br)c2)=N/C1=C\c1ccco1	-85%	4%	45µM*	25µM*	-3%	-3%
Cc1cc(C)c(/C=C/c2onc(C)c2S(=O)(=O)N2CCC(C(=O)NCC(C)c3ccccc3)CC2)c(C)c1 (stereo unspecified)	-16%[60.1 µM]	-21%	4%	6%	-3%	/
Nc1cc(N)cc(N)c1	?	/	/	1.6µM*	?	/
Cc1cc2nc(NC3=NCN(CCN4CCOCC4)CN3)nc(C)c2cc1C	/	/	2%	/	/	/
COc1ccc(C(=O)n2nc(-c3ccco3)nc2SC)cc1OC	-10%	?	?	32µM*	1%	?
Cc1cccc(CSc2nc3c(sc4ccccc43)c(=O)n2CCC(=O)NC(C)C)c1	-2%	-22%	25µM*	24%	-3%	/
COc1ccc(CNC(=O)COC(=O)C(CCSC)NC(=O)c2ccco2)cc1OC (stereo unspecified)	9%	-1%	/	35%	-3%	13%
NS(=O)(=O)c1ccc(CCNC(=O)COc2ccc3c4c(c(=O)oc3c2)CCC4)cc1	-8%	-1%	-11%	-7%	4%	0%
Cc1ccc(CNC(=O)c2ccc3c(c2)N(Cc2cccc(C)c2)C(=O)CS3)cc1	1%	-2%	28%	9%	21%	/
N#CC1=C(N)N(c2ccc(Cl)cc2)C2=C(C(=O)CCC2)C1c1cc(CN2CCOCC2)cs1 (stereo unspecified)	-8%	-11%	37%	?	-14%	/
Cc1ccc(OCC(=O)Nc2ccc3c(c2)C(=O)NC3=O)cc1	4%	-5%	32µM*	-7%	8%	1%
c1coc(CSSCc2ccco2)c1	8.9µM*	20µM*	/	?	?	50µM*
COc1ccc(/C=N/Nc2ccccc2C(=O)O)cc1Cn1cc([N+](=O)[O-])cn1	-19%	-2%	-4%	?	-3%	-18%
O=C(CSc1nc2cc([N+](=O)[O-])ccc2n1-c1ccccc1)NCc1ccc2c(c1)OCO2	-18%	-14%	10µM*	?	3%	-6%
